Test results as given in the supplement of paper PMC10646978.
± gives the standard deviation.

Assays:
Details in all cases: modulator concentration 10 µM
[1] = test system: RAW-Dual (murine macrophage reporter line); experiment: NF-kB reporter (SEAP) activity fold change vs agonist alone; higher = enhanced NF-kB activity
In short: (§1)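 Overnight stimulation with a PRR agonist followed pre-incubation for 1 hour at 37 °C with compound at 10 μM final. This was done in RAW-Dual murine macrophage reporter cells seeded at 50 000 per well in 384-well plates. NF-κB (SEAP, QUANTI-Blue absorbance at 620 nm) and IRF (Lucia luciferase, QUANTI-Luc luminescence) were read from the supernatant. Each reporter's fold change relative to the mean agonist-only control on the same plate was averaged over replicate plates.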

[2] = test system: RAW-Dual (murine macrophage reporter line); experiment: IRF reporter (Lucia luciferase) activity fold change vs agonist alone; higher = enhanced IRF activity
In short: as §1

[3] = test system: RAW-Dual (murine macrophage reporter line); experiment: viability score (confluency relative to resting cells, overnight) (fraction); higher = more viable, active = viable (0.7 or more)
In short: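 A compound met the cutoff when both of two confluency masks exceeded 70% of resting cells. Those masks were made with IncuCyte software from IncuCyte images of RAW-Dual macrophages treated overnight at 10 μM final. This is the basis of the viability score, which is confluency relative to resting cells.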

[4] = agonist: CpG ODN 1826 0.5 ug/mL

Compound	NF-kB reporter [1, 4]	NF-kB reporter ([1]; agonist: LPS 0.1 ug/mL)	NF-kB reporter ([1]; agonist: MPLA […])	IRF reporter ([2]; agonist: 3'3'-cGAMP 10 ug/mL)	IRF reporter ([2]; agonist: LPS 0.1 ug/mL)	IRF reporter ([2]; agonist: MPLA […])	viability score [3]
COC(=O)c1ccc(CN2CCc3ccccc3C2)cc1	0.82 ± 0.089	1.17 ± 0.08	1.3 ± 0.059	0.832 ± 0.052	0.974 ± 0.1	1.5 ± 0.36	0.938 (active)
CCSc1nnc(NC(=O)C2CC3CCC2C3)s1 (stereo not drawn)	0.941 ± 0.058	0.969 ± 0.06	0.884 ± 0.06	1.29 ± 0.098	1.4 ± 0.092	1.09 ± 0.1	0.94 (active)
COCCNC(=O)C=Cc1ccccc1	1.12 ± 0.12	0.936 ± 0.085	1.05 ± 0.072	1.02 ± 0.15	0.98 ± 0.055	1.03 ± 0.074	0.991 (active)
COc1ccc(C)c2sc(=NC(=O)c3ccccc3)n(C)c12	1.16 ± 0.11	1.17 ± 0.06	2.25 ± 0.073	0.904 ± 0.05	0.969 ± 0.15	2.01 ± 0.31	0.99 (active)
Brc1c(NC2=NCCN2)ccc2nccnc12 [Prestw-1751]	1.24 ± 0.13	0.858 ± 0.079	0.97 ± 0.035	1.02 ± 0.043	1.01 ± 0.054	1.01 ± 0.12	0.996 (active)
CCOc1ccccc1OCCCCOc1ccc(I)cc1	1.12 ± 0.18	1 ± 0.12	0.937 ± 0.11	0.967 ± 0.025	0.994 ± 0.098	1.18 ± 0.17	1 (active)
C=CC(=O)Nc1cccc(Nc2nc(Nc3ccc(N4CCN(C(C)=O)CC4)cc3OC)ncc2C(F)(F)F)c1	0.634 ± 0.16	0.662 ± 0.035	0.977 ± 0.086	0.0805 ± 0.0073	0.438 ± 0.14	0.406 ± 0.04	0.926 (active)
CC(C)(C)c1cc(C=NO)c(C(C)(C)C)s1	0.48 ± 0.028	1.03 ± 0.063	0.985 ± 0.061	0.6 ± 0.02	1.13 ± 0.074	0.746 ± 0.22	0.0422 (inactive)
COC(=O)C1C(=O)C(=CNc2ccccc2C)C(=O)CC1(C)C (stereo not drawn)	1.07 ± 0.092	1.02 ± 0.075	1.03 ± 0.1	0.993 ± 0.049	1.12 ± 0.34	1.08 ± 0.2	1.03 (active)
O=C1C(N2CCC(O)C2)CCN1CC(F)(F)F (stereo not drawn)	0.992 ± 0.12	1.04 ± 0.1	0.876 ± 0.086	1.03 ± 0.053	1.22 ± 0.079	1.24 ± 0.15	1.01 (active)
CC(Cc1ccc(O)c(O)c1)C(C)Cc1ccc(O)c(O)c1 (stereo not drawn)	1.16 ± 0.31	0.645 ± 0.057	1.31 ± 0.094	0.0338 ± 0.0028	0.509 ± 0.062	0.544 ± 0.055	0.618 (inactive)
CNC(=O)c1ccc2cc(C3(O)CCn4cncc43)ccc2c1 (stereo not drawn)	0.99 ± 0.15	0.866 ± 0.28	0.937 ± 0.052	0.932 ± 0.04	0.964 ± 0.22	0.945 ± 0.17	0.995 (active)
CN1CCC(=C2c3ccccc3C=Cc3ccccc32)CC1 [Prestw-103]	0.516 ± 0.038	0.833 ± 0.056	1.01 ± 0.053	0.72 ± 0.067	0.905 ± 0.1	0.915 ± 0.12	0.293 (inactive)
CCOC(=O)C1=C(C)NC(C)=C(C(=O)OC)C1c1ccc(Cl)cc1 (stereo not drawn)	0.607 ± 0.14	0.448 ± 0.035	0.563 ± 0.062	1 ± 0.057	1.01 ± 0.1	1.26 ± 0.21	0.598 (inactive)
CCC(=O)Nc1ccc(C(=O)NN=Cc2ccc(C#N)cc2)cc1	1.04 ± 0.094	1.03 ± 0.081	0.913 ± 0.064	0.972 ± 0.03	1.53 ± 0.22	1.11 ± 0.23	1.01 (active)
CCCC1CC(C(=O)NC(C(C)O)C2OC(SC)C(O)C(O)C2O)N(C)C1.Cl (stereo not drawn)	0.947 ± 0.073	0.93 ± 0.072	0.924 ± 0.099	0.956 ± 0.031	1.24 ± 0.11	1.32 ± 0.17	1.04 (active)
COc1ccc(OC)c(-c2csc(NC(=O)Cc3ccc(F)cc3)n2)c1	0.902 ± 0.097	0.944 ± 0.069	1.12 ± 0.1	1.1 ± 0.078	1.2 ± 0.18	1.38 ± 0.36	0.998 (active)
Nc1nonc1C(=O)NN=Cc1cc(Br)c(O)c(Br)c1	1.05 ± 0.085	1.01 ± 0.076	1.03 ± 0.054	0.938 ± 0.11	1.08 ± 0.12	1.05 ± 0.23	0.997 (active)
COCCNc1nc(SCC(=O)Nc2cccc(C(F)(F)F)c2)nc2ccccc12	0.268 ± 0.022	0.549 ± 0.051	0.528 ± 0.043	0.601 ± 0.035	1.29 ± 0.28	1.42 ± 0.46	0.956 (active)
Oc1cc(O)c2c(c1)OC(c1ccc(O)c(O)c1)C(O)C2 (stereo not drawn)	0.936 ± 0.098	0.859 ± 0.087	1.05 ± 0.1	0.891 ± 0.028	1.13 ± 0.17	1.29 ± 0.32	1.06 (active)
CCOC(=O)CNS(=O)(=O)c1ccc([N+](=O)[O-])cc1	1.09 ± 0.093	1.05 ± 0.11	1.04 ± 0.061	0.997 ± 0.13	1.05 ± 0.044	1.09 ± 0.087	0.998 (active)
O=C1CSC(=S)N1N=Cc1ccc(O)c([N+](=O)[O-])c1	0.956 ± 0.091	1.1 ± 0.11	0.97 ± 0.084	1.04 ± 0.027	1.75 ± 0.36	1.1 ± 0.17	0.994 (active)
COc1ccc(Br)c(C(=O)N2CCOCC2CO)c1 (stereo not drawn)	0.922 ± 0.049	0.963 ± 0.095	1.03 ± 0.071	0.997 ± 0.098	1.36 ± 0.26	1.52 ± 0.51	0.951 (active)
N#Cc1ccc(C(=O)Nc2nc(-c3cccs3)c(C(=O)C(F)(F)F)s2)cc1	0.789 ± 0.091	1.06 ± 0.13	1.09 ± 0.17	0.958 ± 0.03	1.36 ± 0.21	1.54 ± 0.27	1.03 (active)
